The panel holds about 79,000 compounds, 15% with a hit somewhere; the sample as a whole holds those more often. Activity calls are given as the source filed them. Cut-off read from the data, not from the text of the source: active = growth inhibition above about 70%; inactive = the rest.
Assays:
[1] = NCI Yeast Anticancer Drug Screen. Data for the rad52 strain (AID 147);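 note: 0% = growth of vehicle-treated control cultures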; conditions: S. cerevisiae rad52 mutant growth inhibition, active compounds read high
Procedure, shortened: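 DNA repair-defective yeast; compound exposure; growth scored against vehicle controls.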

[2] = NCI Yeast Anticancer Drug Screen. Data for the wt1 strain (AID 149);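 note: 0% = growth of vehicle-treated wt1 cultures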; conditions: S. cerevisiae wt1 strain (SPY 50644) growth inhibition, active compounds read high
Procedure, shortened: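 Readout: yeast growth inhibition, normalised to vehicle controls, in the wt1 strain exposed to test compounds.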

[3] = NCI Yeast Anticancer Drug Screen. Data for the rad50EPP+ strain (AID 151);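 note: 0% = growth of vehicle-treated control cultures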; conditions: S. cerevisiae rad50 mutant strain, active compounds read high
Procedure, shortened: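 rad50EPP+ yeast treated with test compounds. Readout: growth vs vehicle control.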

[4] = NCI Yeast Anticancer Drug Screen. Data for the mgt1 strain (AID 153); conditions: S. cerevisiae mgt1 mutant growth inhibition, active compounds read high
Procedure, shortened: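 Growth inhibition relative to vehicle controls was scored for the mgt1 yeast strain after compound exposure.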

[5] = NCI Yeast Anticancer Drug Screen. Data for the rad50 strain (AID 155);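 note: 0% = growth of vehicle-only cultures of the same strain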; conditions: S. cerevisiae rad50 strain growth inhibition, active compounds read high
Procedure, shortened: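 Compounds were tested on a yeast strain with an engineered DNA damage repair alteration; the reported value is growth inhibition normalised to vehicle treatment.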

[6] = NCI Yeast Anticancer Drug Screen. Data for the mec2-1 strain (AID 157); conditions: S. cerevisiae mec2-1 strain, active compounds read high
Procedure, shortened: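 Growth inhibition is read against vehicle-treated controls after compound exposure of the mec2-1 yeast strain, which is defective in DNA damage repair or cell cycle control.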

[7] = NCI Yeast Anticancer Drug Screen. Data for the rad14 strain (AID 159);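 note: 0% = growth of vehicle-treated control cultures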; conditions: S. cerevisiae rad14 strain growth inhibition, active compounds read high
Procedure, shortened: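 Compound-treated yeast with a defined DNA-repair lesion; growth inhibition normalised to vehicle-treated cultures.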

[8] = NCI Yeast Anticancer Drug Screen. Data for the sgs1 mgt1 strain (AID 161);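 note: 0% = growth of cultures given vehicle only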; conditions: S. cerevisiae sgs1 mgt1 strain, active compounds read high
Procedure, shortened: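 This yeast growth screen uses a strain with defined DNA-repair lesions; compound-treated growth is compared with vehicle-treated growth.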

[9] = NCI Yeast Anticancer Drug Screen. Data for the CLN2oe strain (AID 163);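 note: 0% = growth of vehicle-only control cultures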; conditions: S. cerevisiae CLN2oe strain, active compounds read high
Procedure, shortened: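 Compound-treated yeast; growth vs vehicle ctrl = % inhibition. Genetically altered strain (cell-cycle control).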

[10] = NCI Yeast Anticancer Drug Screen. Data for the cln2 rad14 strain (AID 165);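 note: 0% = growth equal to vehicle treated cultures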; conditions: S. cerevisiae cln2 rad14 strain, active compounds read high
Procedure, shortened: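 Growth inhibition, relative to vehicle-treated controls, is the read-out. The test organism is a yeast strain with defined genetic alterations, cln2 rad14.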

[11] = NCI Yeast Anticancer Drug Screen. Data for the bub3 strain (AID 167); conditions: S. cerevisiae bub3 mutant strain, active compounds read high
Procedure, shortened: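 Growth of a checkpoint-deficient yeast mutant is measured after compound exposure. Values represent inhibition relative to vehicle.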

[12] = NCI Yeast Anticancer Drug Screen. Data for the wt2 strain (AID 169);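 note: 0% = growth of vehicle-treated yeast cultures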; conditions: S. cerevisiae wt2 strain growth inhibition, active compounds read high
Procedure, shortened: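 Compound exposure of yeast; growth compared with vehicle controls; inhibition reported.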

[13] = NCI Yeast Anticancer Drug Screen. Data for the mlh1 strain (AID 171);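 note: 0% = growth of vehicle-treated control cultures of the same strain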; conditions: S. cerevisiae mlh1 strain growth inhibition, active compounds read high
Procedure, shortened: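 Compounds are applied to a genetically altered yeast strain, and its growth is compared with that of vehicle-treated cultures to give percent inhibition.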

[14] = NCI Yeast Anticancer Drug Screen. Data for the sgs1 strain (AID 173);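 note: 0% = growth of vehicle-only control cultures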; conditions: S. cerevisiae sgs1 mutant, active compounds read high
Procedure, shortened: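 Compounds applied to genetically altered yeast; growth compared with vehicle-treated cultures to give % inhibition.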

[15] = NCI Yeast Anticancer Drug Screen. Data for the mlh1 rad18 strain (AID 175); conditions: S. cerevisiae mlh1 rad18 strain growth inhibition, active compounds read high
Procedure, shortened: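 Cells of a genetically altered yeast strain, deficient in DNA damage repair, were treated with compound. Their growth was then compared with that of vehicle-treated cultures to give inhibition.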

[16] = NCI Yeast Anticancer Drug Screen. Data for the rad18 strain (AID 177); conditions: S. cerevisiae rad18 mutant growth inhibition, active compounds read high
Procedure, shortened: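 Compounds are applied to a repair-deficient yeast strain, and growth is compared with that of vehicle-treated cultures to give percent inhibition.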

[17] = at 5.0 µM (retest, dose inferred, filed as 0.5)
[18] = at 50.0 µM (retest, dose inferred, filed as 5.0)

Measured: growth inhibition

Cc1cc(O)c(C(C)C)cc1C1(c2cc(C(C)C)c(O)cc2C)OC(=O)c2ccccc21
inactive: [1]; at 1.2 µM -4% | [1]; at 3.7 µM -3% | [1]; at 11.0 µM -5% | [1]; at 33.0 µM -3% | [1]; at 100.0 µM 34% | [2]; at 1.2 µM 2% | [2]; at 3.7 µM 2% | [2]; at 11.0 µM 5% | [2]; at 33.0 µM 1% | [2]; at 100.0 µM 20% | [3]; at 1.2 µM 0% | [3]; at 3.7 µM -1% | [3]; at 11.0 µM 0% | [3]; at 33.0 µM 0% | [3]; at 100.0 µM 0% | [4]; at 1.2 µM -1% | [4]; at 3.7 µM -1% | [4]; at 11.0 µM -2% | [4]; at 33.0 µM -3% | [4]; at 100.0 µM 18% | [5]; at 1.2 µM 3% | [5]; at 3.7 µM 0% | [5]; [17] 17% | [5]; at 11.0 µM 10% | [5]; at 33.0 µM 1% | [5]; at 100.0 µM 36% | [6]; at 1.2 µM 2% | [6]; at 3.7 µM 2% | [6]; [17] 0% | [6]; at 11.0 µM 1% | [6]; at 33.0 µM 4% | [6]; at 100.0 µM 29% | [7]; at 1.2 µM -1% | [7]; at 3.7 µM 1% | [7]; at 11.0 µM -1% | [7]; at 33.0 µM -4% | [7]; at 100.0 µM 33% | [8]; [17] 16% | [9]; at 1.2 µM -3% | [9]; at 3.7 µM -2% | [9]; at 11.0 µM -6% | [9]; at 33.0 µM -5% | [9]; at 100.0 µM 12% | [10]; [17] 51% | [11]; at 1.2 µM -2% | [11]; at 3.7 µM 1% | [11]; [17] -12% | [11]; at 11.0 µM -34% | [11]; at 33.0 µM 16% | [11]; at 100.0 µM 24% | [12]; at 1.2 µM -2% | [12]; at 3.7 µM -4% | [12]; at 11.0 µM -3% | [12]; at 33.0 µM -3% | [12]; at 100.0 µM 31% | [13]; at 1.2 µM 5% | [13]; at 3.7 µM 3% | [13]; at 11.0 µM 3% | [13]; at 33.0 µM -24% | [13]; at 100.0 µM 31% | [14]; at 1.2 µM 2% | [14]; at 3.7 µM 4% | [14]; at 11.0 µM 5% | [14]; at 33.0 µM 2% | [14]; at 100.0 µM 48% | [15]; [17] 9% | [16]; at 1.2 µM 10% | [16]; at 3.7 µM 4% | [16]; at 11.0 µM -2% | [16]; at 33.0 µM 3% | [16]; at 100.0 µM 32%
active: [5]; [18] 98% | [5]; at 50.0 µM 94.1% | [6]; [18] 98% | [6]; at 50.0 µM 91.7% | [8]; [18] 98% | [8]; at 50.0 µM 82% | [10]; [18] 97% | [10]; at 50.0 µM 97% | [11]; [18] 98% | [11]; at 50.0 µM 91.1% | [15]; [18] 98% | [15]; at 50.0 µM 91.6%

Cc1cc(S(=O)(=O)Nc2nnc3cnc4ccccc4n23)c(S)cc1Cl
inactive: [1]; at 1.2 µM -1% | [1]; at 3.7 µM 0% | [1]; at 11.0 µM 4% | [1]; at 33.0 µM 17% | [1]; at 100.0 µM 43% | [2]; at 1.2 µM -1% | [2]; at 3.7 µM -3% | [2]; at 11.0 µM 4% | [2]; at 33.0 µM 11% | [2]; at 100.0 µM 28% | [3]; at 1.2 µM -3% | [3]; at 3.7 µM -16% | [3]; at 11.0 µM -25% | [3]; at 33.0 µM -57% | [3]; at 100.0 µM -59% | [4]; at 1.2 µM -2% | [4]; at 3.7 µM -2% | [4]; at 11.0 µM -1% | [4]; at 33.0 µM 26% | [4]; at 100.0 µM 34% | [5]; at 1.2 µM 0% | [5]; at 3.7 µM 0% | [5]; [17] -3% | [5]; at 11.0 µM 2% | [5]; at 33.0 µM 12% | [5]; [18] 60% | [5]; at 50.0 µM -14.9% | [5]; at 100.0 µM 37% | [6]; at 1.2 µM -1% | [6]; at 3.7 µM 0% | [6]; [17] 2% | [6]; at 11.0 µM 6% | [6]; at 33.0 µM 19% | [6]; [18] 61% | [6]; at 50.0 µM 1.7% | [6]; at 100.0 µM 54% | [7]; at 1.2 µM -1% | [7]; at 3.7 µM 3% | [7]; at 11.0 µM 9% | [7]; at 33.0 µM 21% | [7]; at 100.0 µM 40% | [8]; [17] -1% | [8]; [18] 47% | [8]; at 50.0 µM -11.9% | [9]; at 1.2 µM 3% | [9]; at 3.7 µM 3% | [9]; at 11.0 µM 16% | [9]; at 33.0 µM 24% | [9]; at 100.0 µM 44% | [10]; [17] 48% | [10]; [18] 54% | [10]; at 50.0 µM 52% | [11]; at 1.2 µM 4% | [11]; at 3.7 µM 1% | [11]; [17] 11% | [11]; at 11.0 µM 2% | [11]; at 33.0 µM 10% | [11]; at 50.0 µM -18.8% | [11]; at 100.0 µM 32% | [12]; at 1.2 µM -1% | [12]; at 3.7 µM -2% | [12]; at 11.0 µM 4% | [12]; at 33.0 µM 14% | [12]; at 100.0 µM 35% | [13]; at 1.2 µM -3% | [13]; at 3.7 µM -4% | [13]; at 11.0 µM 1% | [13]; at 33.0 µM 13% | [13]; at 100.0 µM 43% | [14]; at 1.2 µM -2% | [14]; at 3.7 µM 1% | [14]; at 11.0 µM 2% | [14]; at 33.0 µM 22% | [14]; at 100.0 µM 58% | [15]; [17] 8% | [15]; at 50.0 µM 15.2% | [16]; at 1.2 µM -6% | [16]; at 3.7 µM -1% | [16]; at 11.0 µM 21% | [16]; at 33.0 µM 14% | [16]; at 100.0 µM 48%
active: [11]; [18] 70% | [15]; [18] 82%

Source: PubChem BioAssay (NCI)
